# Screens as filed in PubChem BioAssay.
# IDE exosite inh: displaces the probe from the exo-site of human IDE; purified IDE, FL-6b probe fluorescence polarization; active compounds read low; hit rate 6.3% among 17,000; P14735; AID 1259349; z-score at 20 µM;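 active = z-score of -3 or lower, meaning strong loss of probe binding signal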;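 note: His-tagged human IDE residues 42-1019 made in E. coli with 30 nM FL-6b probe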
# Target sequence (P14735 42-1019 limits assumed): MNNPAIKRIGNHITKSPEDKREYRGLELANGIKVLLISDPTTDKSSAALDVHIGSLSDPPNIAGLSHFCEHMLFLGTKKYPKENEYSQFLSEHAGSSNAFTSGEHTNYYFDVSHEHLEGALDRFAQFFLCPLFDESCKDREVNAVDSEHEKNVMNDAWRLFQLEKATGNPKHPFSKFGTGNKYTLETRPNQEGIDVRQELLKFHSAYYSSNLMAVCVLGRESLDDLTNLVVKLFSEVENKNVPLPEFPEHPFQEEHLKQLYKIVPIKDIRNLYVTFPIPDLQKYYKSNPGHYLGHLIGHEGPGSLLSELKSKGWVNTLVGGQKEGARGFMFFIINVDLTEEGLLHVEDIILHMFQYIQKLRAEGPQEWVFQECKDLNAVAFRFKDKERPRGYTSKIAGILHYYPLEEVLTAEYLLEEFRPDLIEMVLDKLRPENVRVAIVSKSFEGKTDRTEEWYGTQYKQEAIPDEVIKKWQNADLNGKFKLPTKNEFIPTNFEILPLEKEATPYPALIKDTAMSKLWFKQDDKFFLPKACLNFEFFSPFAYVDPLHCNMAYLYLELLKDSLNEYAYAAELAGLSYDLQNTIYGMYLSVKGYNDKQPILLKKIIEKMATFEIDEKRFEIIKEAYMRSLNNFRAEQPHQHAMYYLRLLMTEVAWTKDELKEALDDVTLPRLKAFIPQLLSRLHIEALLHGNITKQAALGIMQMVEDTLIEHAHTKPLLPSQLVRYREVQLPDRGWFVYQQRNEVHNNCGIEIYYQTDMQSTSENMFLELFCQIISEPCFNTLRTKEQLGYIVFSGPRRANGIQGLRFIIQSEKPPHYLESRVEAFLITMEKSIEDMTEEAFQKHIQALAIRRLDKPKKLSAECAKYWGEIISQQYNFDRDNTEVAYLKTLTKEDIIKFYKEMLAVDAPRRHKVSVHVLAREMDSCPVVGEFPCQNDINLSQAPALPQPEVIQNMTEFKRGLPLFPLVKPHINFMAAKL
# * marks the source's active call; other numbers are inactive results; ! = a repeat was not active. This excerpt belongs to a sample that is enriched for hits.
SMILES,IDE exosite inh
O=C(C1CC1)N1CC(=O)N2[C@H](CO)[C@H](c3ccc(C#Cc4cccc(F)c4)cc3)[C@H]2C1,-9.6*
CCC(=O)N1CC(=O)N2[C@H](CO)[C@H](c3ccc(C#CC4CCCC4)cc3)[C@@H]2C1,2.6
CCS(=O)(=O)N1CC2(C1)[C@H](c1ccccc1)[C@@H](CO)N2C(=O)c1ccccc1,0.23
Cc1cccc(-c2ccc([C@H]3[C@@H](CO)N4CCCCN(C(=O)c5cccnc5)C[C@H]34)cc2)c1,-17*
CCCNC(=O)N1C[C@@H]2N[C@H](C1)C2c1ccc(-c2cccc(OC)c2)cc1 (stereo not given in full),-3.9*!
CC(=O)N1[C@H](CO)[C@@H](c2ccccc2)[C@@H]1CNC(=O)CN1CCOCC1,-0.19
Cc1noc(C)c1NC(=O)N(C)C[C@@H]1Oc2cc(C#CCN(C)C)ccc2S(=O)(=O)N([C@H](C)CO)C[C@@H]1C,-1.9
CN1C(=O)c2cc(NS(=O)(=O)c3cccc(F)c3)ccc2OC[C@H]2O[C@@H](CC(=O)N3CCc4ccccc4C3)CC[C@@H]21,0.27
O=S(=O)(c1ccccc1F)N1CCCCN2[C@H](C1)[C@H](c1ccc(-c3cccnc3)cc1)[C@@H]2CO,-0.54
O=C(CN1CCOCC1)N1CCCCN2[C@H](C1)[C@@H](c1ccc(C#Cc3ccccc3)cc1)[C@@H]2CO,-6.6*
Cc1cccc(-c2ccc([C@@H]3[C@H](CO)N4CCCCN(C(=O)c5ccncc5)C[C@@H]34)cc2)c1,-12*
O=C(c1ccncc1)N1CC(=O)N2[C@H](CO)[C@@H](c3ccc(-c4ccccc4F)cc3)[C@H]2C1,0.35
COc1ccccc1-c1ccc([C@@H]2[C@@H](CO)N(C(=O)C3CCOCC3)[C@H]2C#N)cc1,-11*
COc1cccc(CN2CC3(C2)CN(C(=O)C2CC2)[C@H](CO)c2[nH]c4cc(OC)ccc4c23)c1,0.32
COC(=O)C[C@@H]1CC[C@H]2[C@H](COc3ccc(NS(=O)(=O)c4ccc(C)cc4)cc3C(=O)N2C)O1,-0.95
CCC(=O)N1CC(=O)N2[C@@H](CO)[C@H](c3ccc(-c4ccccc4F)cc3)[C@@H]2C1,0.65
O=C(C1CCCC1)N1CC(=O)N2[C@H](CO)[C@@H](c3ccc(Br)cc3)[C@@H]2C1,-2.4
C[C@@H]1CN([C@@H](C)CO)C(=O)Cc2cc(NC(=O)Nc3ccc(F)cc3)ccc2O[C@H]1CN(C)S(C)(=O)=O,1.5
COc1ccc(C#Cc2ccc([C@H]3[C@@H](CO)N4CCCCN(C(=O)c5ccncc5)C[C@H]34)cc2)cc1,3.4
CCC(=O)N1CC(=O)N2[C@H](CO)[C@H](c3ccc(-c4ccccc4C)cc3)[C@@H]2C1,-8*
O=C(C[C@@H]1C=C[C@@H](NC(=O)Nc2ccccc2F)[C@H](CO)O1)NCc1ccc(-c2ccccc2)cc1,-0.93
Cc1ccc(-c2ccc([C@@H]3[C@H](CO)N4CCCCN(Cc5ccccn5)C[C@@H]34)cc2)cc1,-0.86
COCC(=O)N1CC[C@@H]2[C@H]1c1cc(-c3cccc(F)c3)ccc1N(C)[C@H]2CO,1.5
O=C(Cc1ccccc1)N1CC(=O)N2[C@H](CO)[C@@H](c3ccc(C#CCc4ccccc4)cc3)[C@@H]2C1,3.2
Cc1cccc(-c2ccc([C@H]3[C@@H](CO)N4CCCCN(C(=O)NC(C)C)C[C@@H]34)cc2)c1,-6*
SMILES,IDE exosite inh
Cc1cccc(-c2ccc([C@H]3[C@H]4CN(C(=O)NC(C)C)CCCCN4[C@H]3CO)cc2)c1,-14*
CN(C)CC(=O)N1CCCCN2[C@H](C1)[C@H](c1ccc(-c3ccccc3)cc1)[C@@H]2CO,1.5
O=C(c1cccc(F)c1)N1CC(=O)N2[C@H](C1)[C@@H](c1ccc(-c3cccnc3)cc1)[C@@H]2CO,-2.7
O=C(C[C@H]1C[C@H]2c3cc(NS(=O)(=O)c4ccc(F)cc4)ccc3O[C@H]2[C@@H](CO)O1)NCCN1CCCCC1,-0.42
CCC(=O)N1CC(=O)N2[C@H](CO)[C@@H](c3ccc(-c4ccccc4C)cc3)[C@H]2C1,-4*
Cc1ccc(-c2ccc([C@@H]3[C@@H](CO)N4C(=O)CN(C(=O)Nc5cccc(F)c5)C[C@H]34)cc2)cc1,3.8
O=C(c1ccncc1)N1CC(=O)N2[C@H](CO)[C@@H](c3ccc(-c4ccccc4)cc3)[C@H]2C1,2.8
COc1cccc(-c2ccc([C@H]3[C@H]4CN(C(=O)NC(C)C)CCCCN4[C@H]3CO)cc2)c1,-10*
COc1ccccc1NC(=O)N1CC(=O)N2[C@H](CO)[C@@H](c3ccc(C#CCC(C)C)cc3)[C@H]2C1,0.81
COc1ccccc1-c1ccccc1[C@H]1[C@@H](CO)N(C(=O)C2CCC2)[C@H]1C#N,2.7
CCCC(=O)N1CC2(C1)CN(CC1CC1)[C@@H](CO)c1[nH]c3cc(OC)ccc3c12,-1.3
O=C(Cc1ccccn1)N1CC(=O)N2[C@@H](CO)[C@H](c3ccc(-c4ccc(F)cc4)cc3)[C@@H]2C1,1.4
OC[C@@H]1[C@@H](c2ccc(-c3ccccc3)cc2)[C@H]2CN(Cc3cncnc3)CCCCN12,2.7
COCC(=O)Nc1ccc2c(c1)OC[C@@H](C)N(C)C[C@H](C)[C@H](OC)CN(C)C2=O,-0.14
CN(C)C(=O)c1ccc(-c2ccc([C@@H]3[C@H]4CN(C(=O)C5CCCC5)CC(=O)N4[C@H]3CO)cc2)cc1,0.36
N#C[C@H]1[C@H](c2ccc(C#Cc3ccccc3F)cc2)[C@H](CO)N1C(=O)C1CCC1,2.2
Cc1cccc(-c2ccc([C@H]3[C@@H](CO)N4CCCCN(S(=O)(=O)c5cn(C)cn5)C[C@@H]34)cc2)c1,0.53
CCCC#Cc1ccc([C@H]2[C@@H](CO)N3CCCCN(Cc4cccnc4)C[C@@H]23)cc1,0.87
COc1cccc(NC(=O)N2CC(=O)N3[C@H](CO)[C@H](c4ccc(Br)cc4)[C@@H]3C2)c1,2.1
Cc1ccccc1S(=O)(=O)N1CC(=O)N2[C@H](C1)[C@@H](c1ccc(C#CC3CC3)cc1)[C@@H]2CO,-0.15
CN1CCCCN2[C@@H](CO)[C@@H](c3ccc(C#Cc4ccccc4F)cc3)[C@@H]2C1,-5*
COc1cccc(C#Cc2ccc([C@@H]3[C@H]4CN(S(=O)(=O)c5ccccc5C)CC(=O)N4[C@H]3CO)cc2)c1,-0.49
C/C=C/c1ccccc1[C@H]1[C@H](C#N)N(C(=O)c2cccnc2)[C@H]1CO,0.035
CCC(=O)Nc1ccc2c(c1)C(=O)N(C)C[C@@H](OC)[C@H](C)CN(Cc1nccs1)[C@@H](C)CO2,0.95
CN(C[C@@H]1N[C@H](CO)[C@@H]1c1ccc(-c2cccc(F)c2)cc1)C(=O)C1CCC1,1.6
COCC(=O)N1CCCCN2[C@H](C1)[C@H](c1ccc(C#Cc3cccnc3)cc1)[C@@H]2CO,0.39
C/C=C/c1ccc([C@H]2[C@@H](CO)N(CC3CCCCC3)[C@@H]2CNC(C)C)cc1,1.1
O=C(NC[C@H]1N[C@H](CO)[C@@H]1c1ccc(-c2ccccc2F)cc1)c1ccccc1,-10*
O=C(Nc1ccccc1F)N1CCCCN2[C@H](CO)[C@H](c3ccc(/C=C/c4ccccc4)cc3)[C@@H]2C1,-3.9*
COc1ccc(-c2ccc([C@H]3[C@H](CO)N4C(=O)CN(C(=O)Cc5ccccn5)C[C@@H]34)cc2)cc1,-1.3
